Screening results: PubChem BioAssay, National Center for Advancing Translational Sciences (NCATS)
Most compounds without a hit are left out; they make up all but 2.1% or so of the library.
Mito fusion act: blocks mitochondrial division or promotes mitochondrial fusion; S. cerevisiae fusion-defective mutant growth rescue, CellTiterGlo 48 h; Potency, µM (highest dose often 46.1 µM), for the others: at the top dose growth rescue (activation), actives largely listed as activators; hit rate 0.23% among 320,000; note: potency is the fitted concentration of half-maximal effect; % of control where 0% means no effect; nearly all actives have a fitted effect of over 45% in size
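Compounds are tested for their ability to restore growth of mitochondrial fusion-defective yeast strains at non-permissive 37C in YPEG medium over 48 hours. Viability is quantified by luciferase luminescence.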
Giardia killer: kills Giardia lamblia; Giardia lamblia trophozoite viability; activity change, % at 7.66 µM, hits read low; AID 540267; hit rate 0.15% among 340,000; in the data active = activity change below about -80%; inconclusive = between about -30% and that limit;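 note: parasites exposed to compound for two days anaerobically before the ATP read; % is set by controls: 0 for no effect and ±100 for the full control effect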
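Viability, read as ATP luminescence: trophozoites at 100 cells/well, compound added, 48 hrs anaerobic at 37 deg C, then 15-30 min room-temperature development before reading.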
ClpP mod: qHTS Assay for Activators of ClpP; ATP-dependent Clp protease proteolytic subunit (Bacillus subtilis (strain 168)), P80244; purified B. subtilis ClpP, FRET peptide cleavage, 20 min; Potency, µM (titrated, usually from 57.5 µM), inactives show at the top dose activity change, negative = active; hit rate 1.9% among 340,000; active = well fitted falling curve with a large enough effect; inconclusive = small, poorly fitted or top-dose-only effect; inactive = no such curve, though single readings can be large or run the other way; note: potency is the fitted concentration of half-maximal effect; the source files actives as falling curves though it sought activators and does not explain the sign; nearly all actives have a fitted effect of over 65% in size
Target sequence (P80244 whole entry, looked up): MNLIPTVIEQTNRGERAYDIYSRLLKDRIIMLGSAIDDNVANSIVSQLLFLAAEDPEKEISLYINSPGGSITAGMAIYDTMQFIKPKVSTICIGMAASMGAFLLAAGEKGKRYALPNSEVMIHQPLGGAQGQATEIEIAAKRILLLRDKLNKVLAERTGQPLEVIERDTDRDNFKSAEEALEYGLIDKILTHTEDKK
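ClpP 10 microg/mL final, pH 8 Tris/KCl buffer with BSA, glycerol, Tween-20; compound pinned in; FRET-FV substrate; RT 20 min; Ex320/Em430; ΔFRET vs ADEP 5.8 microM, DMSO, no enzyme.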
uPA generation: cell surface uPA generation inhibition | cell surface uPA generation assay, qHTS | Potency, µM (titrated, usually from 38.3 µM), for inactives: at the top dose activity change, negative = inhibition, usual class: inhibitors | hit rate 0.31% among 330,000; active = well fitted inhibition curve with a large enough effect; inconclusive = small, poorly fitted or top-dose-only effect; inactive = no such curve, though single readings can be large or run the other way; tested in mouse RAW 264.7 cells; note: potency is the fitted concentration of half-maximal effect; % is set by controls: 0 for no effect and ±100 for the full control effect; nearly all actives have a fitted effect of over 55% in size
p53 reactivator: re-activators of mutant p53; H1299 p53-A138V BP100-luciferase reporter, luminescence, 24 h; Potency, µM (top dose mostly 92.2 µM), without a hit: at the highest dose activity change, positive = activation, hits mostly activators; hit rate 0.063% among 320,000; AID 504706; note: potency is the fitted concentration of half-maximal effect; % of control where 0% means no effect; nearly all actives have a fitted effect of over 45% in size
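H1299 (p53-null), stable ts p53-A138V + BP100-Luc; 1000 cells/well, Opti-MEM/10% FBS; cpd 4 pt, 1:5; 24 h, 37 deg C, 5% CO2; detection reagent 10 min RT; luminescence.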
B2AR arrestin: beta2AR (human) beta-arrestin recruitment activity. hit rate 0.02% among 330,000. AID 492947. beta-arrestin recruitment to beta2AR, cell-based reporter. Potency, µM (titrated, usually from 46.1 µM), without a hit: at the highest dose activation, usual class: activators. P07550;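 note: potency is the fitted concentration of half-maximal effect; 0% = DMSO controls and full agonism = EC100 isoproterenol or metaproterenol; nearly all actives have a fitted effect of over 65% in size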
Target sequence (P07550 whole entry, looked up): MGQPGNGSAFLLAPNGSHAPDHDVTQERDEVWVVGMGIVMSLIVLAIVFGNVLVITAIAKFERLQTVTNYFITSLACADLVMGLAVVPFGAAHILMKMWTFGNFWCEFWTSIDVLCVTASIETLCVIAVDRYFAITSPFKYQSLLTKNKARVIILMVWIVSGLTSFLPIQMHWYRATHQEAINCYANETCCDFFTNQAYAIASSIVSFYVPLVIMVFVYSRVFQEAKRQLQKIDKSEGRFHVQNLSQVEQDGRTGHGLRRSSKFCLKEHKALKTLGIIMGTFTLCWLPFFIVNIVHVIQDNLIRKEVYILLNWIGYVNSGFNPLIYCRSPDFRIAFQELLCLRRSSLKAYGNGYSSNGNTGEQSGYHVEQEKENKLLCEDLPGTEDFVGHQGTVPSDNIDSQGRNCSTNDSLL
Numbers without * were called inactive. Unless noted, calls come from the whole dose curve; as a rule, active = well fitted curve in the direction sought with a large enough effect; inconclusive = small, poorly fitted or top-dose-only effect, or another doubt; inactive = no such curve, though single readings can be large; an effect the other way counts as inactive or inconclusive.

Screening O=C(Nc1ccccn1)c1ccc2ccccc2n1 returned Mito fusion act 2%, Giardia killer -4, ClpP mod 3%, uPA generation -12%, p53 reactivator 45µM* and B2AR arrestin 5%.
`CCc1ccc(NC(=O)c2nc(SCc3ccccc3F)ncc2Cl)cc1` gave ClpP mod 4%.
For Cc1ccc(C(=O)CC(=O)c2ccccc2)cc1 the results were Mito fusion act -5%, Giardia killer 15, ClpP mod 8%, uPA generation -8%, p53 reactivator 15% and B2AR arrestin 0%.
For CCC(=O)Nc1ccccc1C(=O)OCC(=O)Nc1ccc(S(N)(=O)=O)cc1 the results were Mito fusion act -2%, Giardia killer 6, ClpP mod -29%, p53 reactivator -5% and B2AR arrestin -2%.
Screening O=C(CNC(=O)c1ccccc1)OCC(=O)c1cccc2ccccc12 returned Giardia killer 6 and ClpP mod -1%.
Screening O=C(Nc1ccc(Cl)cn1)c1cccc2ccccc12 returned Mito fusion act -1%, Giardia killer -5, ClpP mod 1%, uPA generation 8.9µM*, p53 reactivator 9% and B2AR arrestin -1%.
For CC(=O)Nc1ccc(Nc2cc(C)nc3c(-c4ccccc4)cnn23)cc1 the results were Mito fusion act 14µM*, Giardia killer -16, ClpP mod -1%, uPA generation 3%, p53 reactivator 35% and B2AR arrestin 1%.
`CC(C)Sc1nc2c(c(=O)[nH]c(=O)n2C)n1CCc1ccccc1` gave Mito fusion act 3%, Giardia killer 1, ClpP mod 18µM*, uPA generation -6%, p53 reactivator -3% and B2AR arrestin 0%.
O=C(NCCS(=O)(=O)N1CCN(c2cccc(Cl)c2)CC1)C(c1ccccc1)c1ccccc1 was read as ClpP mod 0%.
For CCC(CO)Nc1ncnc2c1cnn2-c1ccc(C)cc1 (centres undefined) the results were ClpP mod 28µM*.
For COc1cc2nc(CC(O)c3nc4cc(OC)c(OC)cc4[nH]3)[nH]c2cc1OC (centres undefined) the results were ClpP mod -11%.
CCOC(=O)C1=C(O)C(=O)NC(c2ccccc2)=C(OC2CCCCC2)C1 was read as Mito fusion act 10µM*, Giardia killer -13, ClpP mod 1%, uPA generation 3%, p53 reactivator -8% and B2AR arrestin 7%.
For Cc1ccc(CN2C(=O)c3ccccc3S(=O)(=O)c3ccc(C(=O)OCC4CCCO4)cc32)cc1 (centres undefined) the results were ClpP mod -7%.
CCOC(=O)CCC(NC(=O)CCCCC(=O)NC(CCC(=O)OCC)C(=O)OCC)C(=O)OCC (centres undefined) was read as Mito fusion act 0%, Giardia killer -11, ClpP mod 0%, uPA generation 1%, p53 reactivator 10% and B2AR arrestin -1%.
COc1ccccc1-c1nc(-c2ccc(C)nc2OC)no1 was read as Mito fusion act 5%, Giardia killer 0, ClpP mod 14µM*, uPA generation -3%, p53 reactivator inconclusive and B2AR arrestin 0%.
`Cc1ccc(NC(=O)c2ccc(F)c(S(=O)(=O)NCCc3ccccc3)c2)cc1F` gave ClpP mod 1%.
`COc1ccc(C(N)c2csc(Nc3nncc4ccccc34)n2)cc1` (centres undefined) gave ClpP mod -5%.
For CSc1c(CC(=O)Nc2ccccc2)n(C)c2ccccc12 the results were Mito fusion act 1%, Giardia killer 29, ClpP mod 36%, uPA generation inconclusive and B2AR arrestin 0%.
`COc1ccc(OC)c(/C=C/C(=O)N(C)CC(=O)Nc2ccc(C)cc2)c1` gave Mito fusion act 1%, Giardia killer 14, ClpP mod 28µM*, uPA generation 2%, p53 reactivator -5% and B2AR arrestin -1%.
Screening O=C(Nc1ncc([N+](=O)[O-])s1)C1CC(=O)N(c2ccc(F)cc2)C1 (centres undefined) returned Mito fusion act 2%, Giardia killer -86*, uPA generation 0%, p53 reactivator 16% and B2AR arrestin 0%.
For O=C(NC1CCCCC1)N(CCN1CCOCC1)Cc1cc2cc3c(cc2[nH]c1=O)OCCO3 the results were Mito fusion act 3%, Giardia killer -18, ClpP mod 35µM*, p53 reactivator -3% and B2AR arrestin -1%.
`O=C(N/N=C\c1ccccc1)c1ccccc1-n1cccc1` gave Mito fusion act 10%, Giardia killer -1, uPA generation 2%, p53 reactivator 2% and B2AR arrestin 0%.
COc1ccc(NC(=O)c2cc3c(s2)-c2c(C)cccc2OC3)cc1Cl was read as ClpP mod 25µM*.
Screening CC(=O)N1c2c(cc(Br)cc2S(=O)(=O)N2CCN(c3cccc(Cl)c3)CC2)CC1C (centres undefined) returned ClpP mod -1%.
For Cc1ccc(-c2cc(C(=O)N3CC(C)OC(C)C3)c3ccccc3n2)o1 (centres undefined) the results were Mito fusion act 6%, Giardia killer -5, ClpP mod 14µM*, uPA generation -5%, p53 reactivator 24% and B2AR arrestin 3%.
`Nc1ccc(C(Cc2ccnc3ccccc23)Cc2ccnc3ccccc23)cc1` gave ClpP mod 1%.
O=C(Nc1ccccc1Cl)c1cc(C2CCCCN2C(=O)CCCc2ccccc2)on1 (centres undefined) was read as ClpP mod -7%.
Screening O=C(NCCC1=CCCCC1)c1ccc2c(=O)n3nc(Nc4ccccc4)sc3nc2c1 returned ClpP mod -2%.
`Cc1ccc2cc(-c3noc(C(C)(C)C)n3)c(=O)[nH]c2c1` gave Mito fusion act -2%, Giardia killer 10, ClpP mod 28µM*, uPA generation -2%, p53 reactivator 19% and B2AR arrestin 0%.
